Compounds with a hit are over-represented: about 2.6% of the library has one in this group of screens.
eIF4H inh – inhibitors of RNA binding by human eIF4H | eIF4H fluorescence polarization binding assay | inhibition, % at 35 µM | actives 0.94% (n = 290,000);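 further: calls also rest on retests at 20 µM and on dose response follow-up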
CRFR2-BP antag – CRF-BP/CRF-R2 complex antagonism | HEK293 CRF-R2/CRF-BP, CRF-induced calcium fluorescence | inhibition, % at 11.8 µM | actives 0.59% (n = 350,000);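 active means inhibition of the ligand-induced calcium signal above about 50% at the single tested concentration, limit read from the data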
PHOSPHO1 block – inhibitors of human PHOSPHO1 phosphatase; Q8TCT1; actives 1.1% (n = 290,000); inhibition, % at 13.3 µM; recombinant PHOSPHO1, absorbance phosphatase assay; AID 1565; in the data active means inhibition above about 60%
PABP polyA inh – blocks human PABP binding to poly(A) RNA | fluorescence polarization | inhibition, % at 35 µM | actives 1% (n = 290,000);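 further: calls also rest on retests at 20 µM and on dose response follow-up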
Target sequence (P11940 whole entry, looked up): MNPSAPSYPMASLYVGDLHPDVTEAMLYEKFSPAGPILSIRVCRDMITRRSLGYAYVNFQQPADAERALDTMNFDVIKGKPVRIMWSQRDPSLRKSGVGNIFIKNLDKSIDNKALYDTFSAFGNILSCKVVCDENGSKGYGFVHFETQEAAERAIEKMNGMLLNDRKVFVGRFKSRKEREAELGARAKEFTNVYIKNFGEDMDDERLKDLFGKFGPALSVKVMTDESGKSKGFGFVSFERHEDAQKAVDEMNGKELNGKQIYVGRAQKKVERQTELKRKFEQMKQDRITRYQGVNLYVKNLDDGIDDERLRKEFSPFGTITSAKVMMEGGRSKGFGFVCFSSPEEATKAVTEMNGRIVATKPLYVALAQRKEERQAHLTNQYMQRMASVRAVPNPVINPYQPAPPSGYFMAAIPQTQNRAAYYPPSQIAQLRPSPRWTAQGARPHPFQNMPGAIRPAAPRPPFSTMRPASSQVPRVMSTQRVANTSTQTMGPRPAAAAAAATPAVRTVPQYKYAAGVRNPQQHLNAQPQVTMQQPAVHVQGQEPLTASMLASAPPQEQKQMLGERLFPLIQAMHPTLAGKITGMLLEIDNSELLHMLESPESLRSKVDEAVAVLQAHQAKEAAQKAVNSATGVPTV
MLLE-PAM2 inh – blocks PAM2 peptide binding to the PABP1 MLLE domain | P11940 | GST-MLLE / FITC-PAM2 fluorescence polarization | inhibition, % at 20 µM | actives 0.36% (n = 360,000) | AID 588489; in the data active means inhibition above about 35%, passing the limit was not always enough;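 further: plate controls were DMSO wells with GST-MLLE for no effect and wells lacking GST-MLLE protein for full effect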
* hit, by the source's call; ? = inconclusive; / = no result shown; + = active, no number. Unless noted, how the calls were made is not given here.

SMILES | eIF4H inh | CRFR2-BP antag | PHOSPHO1 block | PABP polyA inh | MLLE-PAM2 inh
Cc1ccccc1NC(=O)c1ccc(-c2ccc(Cl)cc2Cl)o1 | -7.2 | 66.2* | -1.2 | -18.6 | -8.2
COc1cc(O)c(C(C)=O)c(CC(=O)O)c1 | 96.2* | -0.9 | -18.7 | 58.3* | 1.9
COc1cccc(Nc2nc(C(N)Cc3ccc(C(F)(F)F)cc3)cs2)n1 (centres undefined) | / | / | / | / | -11.6
CCOC(=O)N1CCN(C(=O)c2ccc3c(c2)NC(=O)/C(=C\c2cccc(C)c2)S3)CC1 | 1.8 | -14.4 | -0.1 | 3.0 | 23.2
CN1CCN(C(=O)Cn2ncc3c([nH]c4ccccc43)c2=O)CC1 | -2.9 | -2.5 | 26.1 | -4.0 | -32.4
O=C(NC(Cc1ccccc1)C(=O)O)/C(=C/c1ccc(Cl)cc1)NC(=O)c1ccccc1 (centres undefined) | + | 5.4 | -24.1 | 77.2 | 2.4
COc1ccc(CCC(=O)NNC(=O)Nc2ccc(OC)c(OC)c2)cc1 | 4.0 | 7.9 | 16.2 | -3.7 | 9.0
CC(O)c1n(C)c(Cl)c[n+]1C (centres undefined) | 0.4 | -8.1 | 78.6* | 64.6* | -120.2
C=CC[C@@H](Cc1ccc(F)cc1)C(=O)OC[C@@H]1CCCN1C(=O)[C@@H](CC=C)CC(=O)N[C@H](CO)Cc1ccccc1 | / | 1.3 | / | / | -9.1
Cc1cccc(C)c1NC(=O)C1c2cccc[n+]2CC(=O)N1Cc1ccc2c(c1)OCO2 (centres undefined) | 1.7 | 6.4 | -2.0 | -0.7 | -125.8
Cc1nn(-c2ccccc2)c(C)c1NC(=O)COC(=O)c1ccccc1OC(F)F | -10.7 | 57.5* | 42.6 | 8.6 | 15.6
CC(Oc1ccc2ccc(=O)oc2c1)C(=O)NC(Cc1c[nH]c2ccc(O)cc12)C(=O)O (centres undefined) | 86.8* | -0.3 | 18.2 | 45.4 | -13.8
O=C(c1ccc(Cl)cc1)c1cccc(O)c1 | / | 28.9 | / | / | -7.0
Cn1c(CN2CCN(C(=O)c3ccco3)CC2)nc2cc([N+](=O)[O-])ccc21 | -2.7 | -13.1 | 66.3* | 12.0 | 10.0
CCCOc1cccc(-c2nn(-c3ccccc3)cc2/C=C(\C#N)C(=O)NCCCn2ccnc2)c1 | ? | -9.1 | 4.1 | 50.0* | -48.7
COc1cccc(-c2cc(C(=O)O)c3cc4ccccc4cc3n2)c1OC | / | -6.9 | / | / | 6.5
O=C(O)C/C(=C\c1cc(Cl)c2c(c1)OCO2)c1nc2ccccc2s1 | 94.0* | -42.3 | -13.3 | 31.6 | -21.9
CCn1c(C)nc2cc(C(=O)NNC(=S)NC(=O)c3ccccc3)ccc21 | -1.3 | -7.2 | 20.5 | 64.6* | 20.4
CC1=NNC(=O)C1CC(=O)N/N=C/c1ccc(C)o1 (centres undefined) | -4.2 | 5.2 | 17.7 | -7.0 | -1.7
O=C(N/N=C/c1ccc(-c2ccccc2[N+](=O)[O-])o1)c1cncc(Br)c1 | 10.2 | 45.4 | 8.6 | 11.2 | 18.8
CCOC(=O)CN(C(=O)c1snc(C(N)=O)c1N)C(C(=O)NCCC(C)C)c1ccc(C)cc1 (centres undefined) | / | -1.2 | / | / | -7.9
O=C(N/C(=C/c1ccc(Cl)cc1)C(=O)N1CCOCC1)c1ccccc1 | -0.2 | -9.1 | 28.7 | 6.2 | -3.4
CCCCCCOC(=O)CC1CC(C(C)=O)C1(C)C (centres undefined) | / | 6.7 | / | / | 0.1
NC(c1csc(Nc2ccccn2)n1)C1CCCCC1 (centres undefined) | / | / | / | / | -8.8
Cc1ccccc1-c1nnc2s/c(=C\c3ccc(N(C)C)cc3)c(=O)n12 | 82.4* | / | 38.7 | 90.6* | /
SMILES | eIF4H inh | CRFR2-BP antag | PHOSPHO1 block | PABP polyA inh | MLLE-PAM2 inh
O=C(NC(=S)N1CCN(c2ccc(O)cc2)CC1)c1cccs1 | -0.4 | -2.0 | -20.6 | -6.6 | -3.0
O=C(O)c1ccc2c(c1)C(=O)/C(=C/c1ccccc1)C2=O | 83.2 | 10.8 | 20.7 | 8.4 | 39.9*
COCCNC(=O)CSc1nc2ccccc2c(=O)n1-c1cccc(OC)c1 | -7.3 | -19.3 | -6.9 | 12.0 | -1.9
C=CCN1C=CC(=O)[C@@H](OC(=O)Nc2ccc(Br)cc2)[C@H]1c1ccccc1Br | / | -30.9 | / | / | 2.7
Cc1cc2cc(CNC(=O)Nc3ccccc3)ccc2n1C | 10.7 | 2.9 | 4.9 | 4.3 | 62.9*
CC(=O)NC(=S)Nc1ccccc1C(=O)Nc1ccccc1 | 8.1 | 5.6 | -1.1 | 8.5 | 32.0
CC(=O)Nc1ccc2ccc3cccc4ccc1c2c34 | 60.4* | 1.8 | -1.9 | -0.8 | 2.0
CSc1ccccc1OCc1cc(C(=O)N(C)C(C)c2ccccn2)no1 (centres undefined) | 0.4 | -1.4 | 61.0* | -9.0 | 1.1
CN(NC(=O)Nc1ccc(Cl)cc1)c1c(Cl)c(Cl)nn1C | 1.2 | -29.0 | 19.9 | 4.5 | 6.5
COC(=O)COc1ccc(/C=N/NS(=O)(=O)c2ccccc2)cc1 | -6.1 | 5.5 | 19.3 | -2.6 | -51.4
Cc1cccc(C(=O)NNC(=O)CN2C(=O)c3ccccc3C2=O)c1 | -9.1 | -1.1 | -1.8 | 8.7 | 2.7
CCOc1ccc(C(=O)NCC(c2cccs2)N(C)C)cc1OCC (centres undefined) | 86.6* | -6.5 | 8.5 | -10.0 | 0.2
O=C(CSc1nnc(-c2ccco2)c(-c2ccco2)n1)Nc1ccccc1 | 95.5* | 18.8 | 63.8* | 90.9* | 16.5
COC(=O)c1cc2occc2n1Cc1c(F)cccc1Cl | -8.0 | / | 37.5 | -7.0 | /
O=S(=O)(O)c1cc(O)c2cc(Nc3ccccc3)ccc2c1 | / | -8.1 | / | / | 46.4*
CC(/C=C/c1ccco1)=N/NC(=O)c1ccccc1Cl | 3.0 | -35.6 | 41.9 | -2.5 | -6.8
Cc1nc(N)sc1-c1csc(Nc2ccccn2)n1 | 31.9 | 0.5 | 70.2* | 62.1 | -25.6
CC1(c2ccc(Cl)c(Cl)c2)NC(=S)N2C1NC(=S)N2c1ccccc1 (centres undefined) | 6.6 | -24.1 | 88.9* | 0.2 | -47.1
O=C(O)C1C2C=CC(O2)C1C(=O)Nc1ccccc1C(F)(F)F (centres undefined) | 13.3 | 57.8* | 2.0 | 1.4 | 31.9
CCOC(=O)/C(C(N)=NCC(C)C)=C(/O)c1ccccc1 | 0.3 | 10.7 | 61.1* | -1.7 | -2.8
CSc1cccc(CN2CCC(n3nccc3NC(=O)C3CC3)CC2)c1 | 1.6 | -16.5 | 63.6* | 9.6 | -2.4
O=C(O)C1C2C=CC3(CN(Cc4ccco4)C(=O)C13)O2 (centres undefined) | 84.1* | 8.0 | -17.6 | 13.5 | 5.6
OCCN1CCN(c2ncnc3c2ncn3[C@H]2CN(Cc3ccc(Cl)cc3)C[C@@H](CO)O2)CC1 | / | / | / | / | -8.0
CSc1nsc(/C=C/Nc2ccc(F)cc2)c1C#N | 76.9* | -27.4 | -7.6 | 2.7* | -30.4
O=c1cc(-c2ccccc2)nc2c(-c3ccccc3)c(C(F)(F)F)[nH]n12 | -0.6 | 53.5* | 29.0 | 23.0 | -7.8
CCOC(=O)N1CCC(NC(=O)c2sc3nc4n(c(=O)c3c2C)CCCC4)CC1 | 8.6 | -2.3 | 21.4 | -1.3 | 7.8
Nc1c(C(=O)O)ccc2c1C(=O)c1ccccc1C2=O | 3.7 | 19.6 | 6.6 | 31.9 | 13.2
C[C@@H]1CN([C@@H](C)CO)C(=O)CCCn2nncc2CO[C@@H]1CN(C)C(=O)Nc1ccc(-c2cccs2)cc1 | / | -8.2 | / | / | 7.9
CCN(CC)C(=O)[C@H]1C[C@H](CC(=O)NC/C=C(\C)CCC=C(C)C)C(=O)N2CCc3c([nH]c4ccc(Cl)cc34)[C@]12C | / | 75.3* | / | / | 9.5

Bioassay records as filed in PubChem BioAssay.
